Results on 33 molecules are retold here after PubChem BioAssay AID1053117 (Broad Institute, 2014).

Potency and affinity values are given separately. Calls of active or inactive are those of the source.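 Rule for the calls: active = compounds lowering cell ATP signal with a fitted half-effect dose at most twice the top valid dose; inconclusive = flat curve with 30 to 70% signal loss, or bad fit; inactive = wrong direction, flat within 30%, or weaker than limit.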

A short description of this assay: HEK293 cell cytotoxicity, dose response, cytotoxicity control, cherry-picks, set 5 (AID 1053117).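 Note: more negative means greater loss of ATP signal and more cytotoxicity.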 As to conditions: HEK293T viability, CellTiter-Glo ATP luminescence, 72 h; series mostly up to 26 µM.
Regarding `CCCc1cc(C(=O)OC)c(NC(=O)CCC(=O)O)s1`, the outcome was inactive.

Consider `Cc1ccc(S(=O)(=O)N2CC[C@@H]3[C@H](CO)Nc4ccc(-c5cccc(C(=O)N(C)C)c5)cc4[C@@H]32)cc1`, for which the result was inactive.

Regarding `COC(=O)c1cn(CC(=O)NCc2ccco2)c2ccccc12`, the outcome was inactive.

For `C[C@@H]1CN([C@H](C)CO)C(=O)c2cc(-c3ccccc3)cnc2O[C@@H]1CN(C)C(=O)c1cccc(F)c1`, the molecule was classed as inactive.

As to `OC(CNC1CCCc2ccccc21)COc1c(Cl)cccc1Cl` (stereo not drawn), the result was inactive.

In the case of `C[C@@H]1CN([C@@H](C)CO)C(=O)c2cc(-c3ccncc3)cnc2O[C@@H]1CN(C)C(=O)Cc1cccnc1`, the molecule was classed as inactive.

As for `CN(C)C(=O)c1ccc(-c2ccc3c(c2)[C@H]2[C@H](CCN2C(=O)c2ccc(F)cc2)[C@@H](CO)N3C)cc1`, the molecule was called inactive.

Regarding `CC(C)(C)c1cc(Cl)c(O)c(NC(=S)NC(=O)c2cccnc2)c1`, the molecule was classed as inactive.

Turning to `Cc1ccn2cc(-c3ccc(NC(=O)c4ccco4)cc3)nc2c1`, the result was inactive.

As to `COCC(C)n1c(SCc2nc(N)nc(Nc3ccccc3C)n2)nc2ccccc2c1=O` (stereo not drawn), the result was inactive.

`CN1c2ccc(-c3ccccc3)cc2[C@@H]2[C@@H](CCN2C(=O)CN2CCOCC2)[C@@H]1CO`: the outcome was inactive.

Consider `Fc1cnc(N2CCN(c3ccccc3)CC2)nc1N1CCN(c2ccccc2)CC1`, for which the molecule was called inactive.

On to `Cc1ccc(C(O)c2ncc(-c3cccc4ccccc34)[nH]2)cc1F` (stereo not drawn), for which the call was inactive.

For the molecule `S=C(NCC1CCCO1)Nc1ccc(Cl)cc1Cl` (stereo not drawn), the call was inactive.

Take `C[C@H]1CN([C@@H](C)CO)C(=O)c2cc(-c3ccccc3)cnc2O[C@@H]1CN(C)Cc1ccccc1`: the result was inactive.

Consider `Cc1ccc(S(=O)(=O)N2CC[C@@H]3[C@@H](CO)Nc4ccc(-c5cccc(C(=O)N(C)C)c5)cc4[C@@H]32)cc1`, for which the call was inactive.

`C[C@@H]1CN([C@@H](C)CO)C(=O)c2cc(NC(=O)CCCN(C)C)ccc2O[C@H]1CN(C)Cc1ccc(-c2ccccc2)cc1`: the molecule was called inactive.

Regarding `O=S(=O)(c1ccccc1F)N1CC[C@@H]2[C@H]1c1cc(-c3cccc(F)c3)ccc1N[C@@H]2CO`, the result was inactive.

In the case of `C[C@@H](O)C#Cc1ccc2c(c1)O[C@@H](CN(C)C)[C@@H](C)CN([C@@H](C)CO)S2(=O)=O`, the outcome was inactive.

In the case of `O=C(Nc1ccccc1F)N1C[C@H]2[C@@H](c3ccccc31)[C@@H](CO)N2C(=O)C1CC1`, the outcome was inactive.

Take `C[C@@H]1CN([C@@H](C)CO)C(=O)c2cccc(NC(=O)Nc3ccc(C(F)(F)F)cc3)c2O[C@H]1CN(C)C(=O)Nc1cccc2ccccc12`: the outcome was inactive.

As for `O=C(Nc1ccccc1F)N1C[C@@H]2[C@H](c3ccccc31)[C@H](CO)N2C(=O)C1CCOCC1`, the call was inactive.

With `COCC(=O)Nc1ccc2c(c1)C(=O)N(C)[C@H]1CC[C@H](CC(=O)NCc3ccccc3Cl)O[C@@H]1CO2`, the result was inactive.

With `O=C(CN1CCCC1)Nc1ccc(Oc2ccc(NC(=O)CN3CCCC3)cc2)cc1`, the result was inactive.

In the case of `COCC(=O)Nc1ccc2c(c1)C(=O)N(C)[C@@H]1CC[C@H](CC(=O)NCc3ccccc3Cl)O[C@@H]1CO2`, the molecule was called inactive.

Consider `CCN1CCN(C(c2ccccc2)c2nnnn2Cc2ccccc2)CC1` (stereo not drawn), for which the outcome was inactive.

For the molecule `Cc1ccc(-c2nc3ncccc3o2)cc1NC(=O)c1ccco1`, the call was inactive.

`c1ccc2[nH]c(SCc3cn4cccnc4n3)nc2c1`: the call was inactive.

With `Cc1cccc(NC(=O)Nc2ccc(S(=O)(=O)Nc3onc(C)c3C)cc2)c1`, the outcome was inactive.

As to `COc1ccccc1N(CC(=O)N(CC(C)C)CC(C)C)S(=O)(=O)c1cccs1`, the result was inactive.

As for `C[C@H](CO)N1C[C@H](C)[C@H](CN(C)C)Oc2cc(C#C[C@@H](C)O)ccc2S1(=O)=O`, the outcome was inactive.

Consider `CCCCOc1ccc(C(C)NC(=O)C2CCCN(S(=O)(=O)CCC)C2)cc1` (stereo not drawn), for which the molecule was classed as inactive.

`O=C(Nc1ccccc1F)N1C[C@@H]2[C@H](c3ccccc31)[C@@H](CO)N2C(=O)C1CC1`: the outcome was inactive.
